Source: article PMC7862700, “An all-to-all approach to the identification of sequence-specific readers for epigenetic DNA modifications on cytosine”

Experiments:
Assay in all cases: DAPPL (digital affinity profiling via proximity ligation, sequencing); 10 mM Tris-HCl pH 7.5, 50 mM NaCl, 1 mM DTT, 4% glycerol, room temperature, 30 min; GST-TFs on glutathione beads, 16-mer random dsDNA library, 0.1% formaldehyde crosslink after washing; high values mean tight binding
FLI1 = biological target: T1, FLI1 (Homo sapiens, UniProt Q01543 1-452); details: protein: recombinant; tags: N-terminal GST; dsDNA, one strand shown
T1 sequence: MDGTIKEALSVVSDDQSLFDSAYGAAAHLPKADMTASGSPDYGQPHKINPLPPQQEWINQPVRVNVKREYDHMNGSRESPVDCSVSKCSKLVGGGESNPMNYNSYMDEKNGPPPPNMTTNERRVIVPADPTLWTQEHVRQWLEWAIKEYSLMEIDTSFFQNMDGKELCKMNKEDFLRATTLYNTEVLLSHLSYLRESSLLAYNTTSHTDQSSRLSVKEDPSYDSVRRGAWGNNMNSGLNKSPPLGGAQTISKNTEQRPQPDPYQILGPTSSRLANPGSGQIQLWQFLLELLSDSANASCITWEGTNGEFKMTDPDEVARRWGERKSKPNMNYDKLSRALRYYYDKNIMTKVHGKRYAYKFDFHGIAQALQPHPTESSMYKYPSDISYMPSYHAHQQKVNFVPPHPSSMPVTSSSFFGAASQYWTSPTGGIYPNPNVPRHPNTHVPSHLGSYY
Summary of the method: (§1)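 The binding signal reported is, for every hexamer, its read frequency for a factor over its read frequency for the tag-only sample. Reads came from pools of yeast-expressed, GST-fused human transcription factors on glutathione beads, barcoded with DNA and mixed with that sample, which were incubated with 200 nmole of a random double-stranded 16-mer DNA library in Tris/NaCl/DTT/glycerol buffer at room temperature for 30 min. After washing, the pools were crosslinked with 0.1% formaldehyde, proximity-ligated with BsaI/T4 ligase for 1 h at 37 °C, PCR-amplified and sequenced on an Illumina NextSeq500.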

ELK1 = biological target: T2, ELK1 (Homo sapiens, UniProt P19419 1-428); details: protein: recombinant; tags: N-terminal GST; dsDNA, one strand shown
T2 sequence: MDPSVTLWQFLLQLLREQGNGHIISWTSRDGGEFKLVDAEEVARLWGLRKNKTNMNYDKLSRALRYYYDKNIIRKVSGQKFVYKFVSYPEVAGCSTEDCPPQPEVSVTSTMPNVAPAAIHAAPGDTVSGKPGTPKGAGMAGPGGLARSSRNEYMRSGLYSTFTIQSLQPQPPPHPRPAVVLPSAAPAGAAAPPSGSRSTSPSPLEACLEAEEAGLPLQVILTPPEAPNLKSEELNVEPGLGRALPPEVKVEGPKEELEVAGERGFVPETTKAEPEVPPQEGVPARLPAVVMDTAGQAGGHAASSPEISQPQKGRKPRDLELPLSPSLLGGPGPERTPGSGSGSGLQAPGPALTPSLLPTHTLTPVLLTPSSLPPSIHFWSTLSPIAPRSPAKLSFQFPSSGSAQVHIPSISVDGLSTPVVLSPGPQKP
Summary of the method: as §1

GABPA = biological target: T3, GABPA (Homo sapiens, UniProt Q06546 1-454); details: protein: recombinant; tags: N-terminal GST; dsDNA, one strand shown
T3 sequence: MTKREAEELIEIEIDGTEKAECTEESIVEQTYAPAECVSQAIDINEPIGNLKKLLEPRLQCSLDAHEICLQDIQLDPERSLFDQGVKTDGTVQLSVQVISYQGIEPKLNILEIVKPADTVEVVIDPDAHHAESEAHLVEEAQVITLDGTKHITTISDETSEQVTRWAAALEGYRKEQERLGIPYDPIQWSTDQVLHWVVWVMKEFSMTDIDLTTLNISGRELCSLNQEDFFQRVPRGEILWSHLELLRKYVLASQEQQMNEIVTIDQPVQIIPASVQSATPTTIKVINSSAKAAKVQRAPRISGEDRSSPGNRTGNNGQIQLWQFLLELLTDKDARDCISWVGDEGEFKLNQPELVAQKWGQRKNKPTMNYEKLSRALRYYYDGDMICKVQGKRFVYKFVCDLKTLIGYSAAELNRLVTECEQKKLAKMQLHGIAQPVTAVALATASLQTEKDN
Summary of the method: as §1

ERG = biological target: T4, ERG (Homo sapiens, UniProt P11308 1-479); details: protein: recombinant; tags: N-terminal GST; dsDNA, one strand shown
T4 sequence: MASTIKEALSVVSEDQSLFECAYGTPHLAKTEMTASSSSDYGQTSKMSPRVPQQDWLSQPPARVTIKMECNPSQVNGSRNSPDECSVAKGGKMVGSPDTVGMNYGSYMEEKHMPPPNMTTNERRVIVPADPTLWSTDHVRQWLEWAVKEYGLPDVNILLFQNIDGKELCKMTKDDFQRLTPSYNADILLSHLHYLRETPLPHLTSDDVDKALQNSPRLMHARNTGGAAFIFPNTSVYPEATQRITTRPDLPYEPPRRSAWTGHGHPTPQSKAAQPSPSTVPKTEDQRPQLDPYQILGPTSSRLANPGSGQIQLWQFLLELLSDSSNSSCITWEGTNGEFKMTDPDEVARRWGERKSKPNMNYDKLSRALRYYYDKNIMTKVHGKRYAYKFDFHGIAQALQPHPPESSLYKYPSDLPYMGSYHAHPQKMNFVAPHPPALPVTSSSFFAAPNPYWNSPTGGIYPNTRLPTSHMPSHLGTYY
Summary of the method: as §1

ELF1 = ELF1 (Homo sapiens, UniProt P32519 1-619); details: protein: recombinant; tags: N-terminal GST; dsDNA, one strand shown
Summary of the method: as §1

EHF = biological target: T5, EHF (Homo sapiens, UniProt Q9NZC4 1-300); details: protein: recombinant; tags: N-terminal GST; dsDNA, one strand shown
T5 sequence: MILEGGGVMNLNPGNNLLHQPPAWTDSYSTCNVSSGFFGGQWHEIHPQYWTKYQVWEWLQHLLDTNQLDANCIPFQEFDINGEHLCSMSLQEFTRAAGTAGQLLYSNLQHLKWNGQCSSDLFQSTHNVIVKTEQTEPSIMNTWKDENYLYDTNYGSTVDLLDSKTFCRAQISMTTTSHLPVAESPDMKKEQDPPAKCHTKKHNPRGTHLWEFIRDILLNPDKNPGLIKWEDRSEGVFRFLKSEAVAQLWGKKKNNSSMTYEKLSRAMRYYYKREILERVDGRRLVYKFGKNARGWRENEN
Summary of the method: as §1

SPI1 = SPI1 (Homo sapiens, UniProt P17947 1-270); details: protein: recombinant; tags: N-terminal GST; dsDNA, one strand shown
Summary of the method: as §1

SPIB = SPIB (Homo sapiens, UniProt Q01892 1-262); details: protein: recombinant; tags: N-terminal GST; dsDNA, one strand shown
Summary of the method: as §1

ELK3 = biological target: T6, ELK3 (Homo sapiens, UniProt P41970 1-407); details: protein: recombinant; tags: N-terminal GST; dsDNA, one strand shown
T6 sequence: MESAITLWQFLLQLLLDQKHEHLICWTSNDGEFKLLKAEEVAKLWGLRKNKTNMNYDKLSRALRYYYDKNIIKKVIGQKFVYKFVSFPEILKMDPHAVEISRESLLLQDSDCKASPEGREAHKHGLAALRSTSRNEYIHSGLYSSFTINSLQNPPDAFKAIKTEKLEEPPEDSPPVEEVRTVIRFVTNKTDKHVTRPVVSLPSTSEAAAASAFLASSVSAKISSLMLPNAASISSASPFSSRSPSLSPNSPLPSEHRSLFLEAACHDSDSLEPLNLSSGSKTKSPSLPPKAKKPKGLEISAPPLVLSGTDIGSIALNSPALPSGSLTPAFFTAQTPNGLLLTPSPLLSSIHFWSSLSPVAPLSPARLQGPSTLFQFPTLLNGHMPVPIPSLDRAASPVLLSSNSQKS
Summary of the method: as §1

FEV = biological target: T7, FEV (Homo sapiens, UniProt Q99581 1-238); details: protein: recombinant; tags: N-terminal GST; dsDNA, one strand shown
T7 sequence: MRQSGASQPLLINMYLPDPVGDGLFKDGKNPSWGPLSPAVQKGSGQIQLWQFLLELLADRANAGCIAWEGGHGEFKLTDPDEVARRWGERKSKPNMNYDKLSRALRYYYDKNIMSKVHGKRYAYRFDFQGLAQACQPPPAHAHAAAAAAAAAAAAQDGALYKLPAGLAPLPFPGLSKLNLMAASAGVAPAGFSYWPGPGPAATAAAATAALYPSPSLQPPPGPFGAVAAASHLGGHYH
Summary of the method: as §1

ETV5 = ETV5 (Homo sapiens, UniProt P41161 1-510); details: protein: recombinant; tags: N-terminal GST; dsDNA, one strand shown
Summary of the method: as §1

HSF1 = HSF1 (Homo sapiens, UniProt Q00613 1-529); details: protein: recombinant; tags: N-terminal GST; chain copies: 3; dsDNA, one strand shown
Summary of the method: as §1

SPIC = biological target: T8, SPIC (Homo sapiens, UniProt Q8N5J4 1-248); details: protein: recombinant; tags: N-terminal GST; dsDNA, one strand shown
T8 sequence: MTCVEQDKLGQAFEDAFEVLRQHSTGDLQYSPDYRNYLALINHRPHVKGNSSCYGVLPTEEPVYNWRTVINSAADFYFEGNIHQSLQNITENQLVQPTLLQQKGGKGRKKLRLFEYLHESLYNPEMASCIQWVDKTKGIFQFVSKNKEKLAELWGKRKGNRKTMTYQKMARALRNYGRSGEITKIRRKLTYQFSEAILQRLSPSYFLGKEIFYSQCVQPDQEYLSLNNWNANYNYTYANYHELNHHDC
Summary of the method: as §1

ELF4 = ELF4 (Homo sapiens, UniProt Q99607 1-663); details: protein: recombinant; tags: N-terminal GST; dsDNA, one strand shown
Summary of the method: as §1

ELK4 = biological target: T9, ELK4 (Homo sapiens, UniProt P28324-2 1-405); details: protein: recombinant; tags: N-terminal GST; dsDNA, one strand shown
T9 sequence: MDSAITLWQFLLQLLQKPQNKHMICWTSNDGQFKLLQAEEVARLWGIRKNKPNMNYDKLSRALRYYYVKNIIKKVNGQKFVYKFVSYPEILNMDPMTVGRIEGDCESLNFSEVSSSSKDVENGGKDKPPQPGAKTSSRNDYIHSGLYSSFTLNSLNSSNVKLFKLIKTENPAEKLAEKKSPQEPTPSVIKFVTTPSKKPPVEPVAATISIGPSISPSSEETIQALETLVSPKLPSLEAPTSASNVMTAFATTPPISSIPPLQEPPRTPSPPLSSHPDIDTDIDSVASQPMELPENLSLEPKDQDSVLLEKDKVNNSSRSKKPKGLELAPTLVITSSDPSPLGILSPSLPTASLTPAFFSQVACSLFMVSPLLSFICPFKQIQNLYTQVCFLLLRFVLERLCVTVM
Summary of the method: as §1

ETV2 = biological target: T10, ETV2 (Homo sapiens, UniProt O00321 1-342); details: protein: recombinant; tags: N-terminal GST; dsDNA, one strand shown
T10 sequence: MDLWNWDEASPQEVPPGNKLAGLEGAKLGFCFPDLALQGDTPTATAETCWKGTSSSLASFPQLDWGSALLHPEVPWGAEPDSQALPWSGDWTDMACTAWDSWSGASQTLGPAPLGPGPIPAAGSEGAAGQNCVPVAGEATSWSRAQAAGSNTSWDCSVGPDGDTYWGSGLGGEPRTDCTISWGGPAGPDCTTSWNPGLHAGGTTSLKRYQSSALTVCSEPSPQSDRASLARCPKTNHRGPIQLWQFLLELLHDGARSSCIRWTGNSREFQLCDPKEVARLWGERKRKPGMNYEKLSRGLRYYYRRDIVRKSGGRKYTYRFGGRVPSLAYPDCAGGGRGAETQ
Summary of the method: as §1

CRX = CRX (Homo sapiens, UniProt O43186 1-299); details: protein: recombinant; tags: N-terminal GST; dsDNA, one strand shown
Summary of the method: as §1

ETV1 = ETV1 (Homo sapiens, UniProt P50549 1-477); details: protein: recombinant; tags: N-terminal GST; dsDNA, one strand shown
Summary of the method: as §1

ETV5, sequence (P41161 whole entry): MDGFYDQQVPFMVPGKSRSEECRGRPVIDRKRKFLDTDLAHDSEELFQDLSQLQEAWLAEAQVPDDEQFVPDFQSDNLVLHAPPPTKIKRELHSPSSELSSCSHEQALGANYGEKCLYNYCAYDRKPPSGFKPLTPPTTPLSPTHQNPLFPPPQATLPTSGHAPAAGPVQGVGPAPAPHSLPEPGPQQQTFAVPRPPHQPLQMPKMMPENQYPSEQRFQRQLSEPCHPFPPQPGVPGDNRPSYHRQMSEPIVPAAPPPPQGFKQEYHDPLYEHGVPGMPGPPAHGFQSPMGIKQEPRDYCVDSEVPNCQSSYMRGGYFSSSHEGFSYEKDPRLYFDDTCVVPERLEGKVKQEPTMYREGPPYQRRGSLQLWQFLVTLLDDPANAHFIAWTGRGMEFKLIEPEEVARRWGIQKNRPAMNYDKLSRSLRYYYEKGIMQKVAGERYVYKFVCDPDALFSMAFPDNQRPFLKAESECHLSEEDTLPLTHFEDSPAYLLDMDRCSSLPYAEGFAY
ELF4, sequence (Q99607 whole entry): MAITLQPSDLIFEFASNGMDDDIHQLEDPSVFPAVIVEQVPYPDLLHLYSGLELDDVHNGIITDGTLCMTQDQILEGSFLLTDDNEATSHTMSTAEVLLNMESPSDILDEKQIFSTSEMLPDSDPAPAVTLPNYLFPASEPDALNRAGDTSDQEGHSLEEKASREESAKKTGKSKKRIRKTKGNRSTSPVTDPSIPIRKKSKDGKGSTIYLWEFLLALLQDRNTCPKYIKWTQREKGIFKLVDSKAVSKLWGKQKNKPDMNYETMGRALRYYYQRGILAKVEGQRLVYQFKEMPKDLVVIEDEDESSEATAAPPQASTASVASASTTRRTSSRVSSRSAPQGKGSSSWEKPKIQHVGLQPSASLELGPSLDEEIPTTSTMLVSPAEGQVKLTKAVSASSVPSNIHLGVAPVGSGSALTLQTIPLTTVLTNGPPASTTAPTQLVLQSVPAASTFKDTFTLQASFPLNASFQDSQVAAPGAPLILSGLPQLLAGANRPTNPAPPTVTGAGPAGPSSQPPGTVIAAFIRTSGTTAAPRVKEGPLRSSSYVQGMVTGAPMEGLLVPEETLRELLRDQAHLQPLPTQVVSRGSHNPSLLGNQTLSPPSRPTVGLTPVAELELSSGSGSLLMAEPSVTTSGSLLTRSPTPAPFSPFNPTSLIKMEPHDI
CRX, sequence (O43186 whole entry): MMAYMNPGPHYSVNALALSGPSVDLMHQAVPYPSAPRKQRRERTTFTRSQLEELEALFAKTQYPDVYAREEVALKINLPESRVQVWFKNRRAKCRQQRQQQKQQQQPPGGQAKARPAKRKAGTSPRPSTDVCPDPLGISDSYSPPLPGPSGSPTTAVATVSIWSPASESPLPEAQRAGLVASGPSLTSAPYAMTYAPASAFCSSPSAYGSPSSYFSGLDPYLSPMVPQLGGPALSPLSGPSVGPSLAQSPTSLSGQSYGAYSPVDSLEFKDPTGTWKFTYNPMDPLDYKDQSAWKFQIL
HSF1, sequence (Q00613 whole entry): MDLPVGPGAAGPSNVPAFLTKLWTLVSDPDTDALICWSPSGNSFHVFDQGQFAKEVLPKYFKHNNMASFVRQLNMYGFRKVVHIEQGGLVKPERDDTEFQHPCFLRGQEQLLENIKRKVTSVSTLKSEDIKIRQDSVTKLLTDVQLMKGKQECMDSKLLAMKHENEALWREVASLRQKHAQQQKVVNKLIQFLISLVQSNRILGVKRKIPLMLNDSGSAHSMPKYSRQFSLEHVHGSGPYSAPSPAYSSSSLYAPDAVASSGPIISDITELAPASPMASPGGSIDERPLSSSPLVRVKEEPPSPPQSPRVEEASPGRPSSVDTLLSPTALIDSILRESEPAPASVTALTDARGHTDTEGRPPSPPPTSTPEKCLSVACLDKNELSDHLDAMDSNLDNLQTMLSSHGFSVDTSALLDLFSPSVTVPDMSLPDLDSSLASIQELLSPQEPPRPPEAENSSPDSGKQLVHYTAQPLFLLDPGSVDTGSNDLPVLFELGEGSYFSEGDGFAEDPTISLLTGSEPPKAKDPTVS
ELF1, sequence (P32519 whole entry): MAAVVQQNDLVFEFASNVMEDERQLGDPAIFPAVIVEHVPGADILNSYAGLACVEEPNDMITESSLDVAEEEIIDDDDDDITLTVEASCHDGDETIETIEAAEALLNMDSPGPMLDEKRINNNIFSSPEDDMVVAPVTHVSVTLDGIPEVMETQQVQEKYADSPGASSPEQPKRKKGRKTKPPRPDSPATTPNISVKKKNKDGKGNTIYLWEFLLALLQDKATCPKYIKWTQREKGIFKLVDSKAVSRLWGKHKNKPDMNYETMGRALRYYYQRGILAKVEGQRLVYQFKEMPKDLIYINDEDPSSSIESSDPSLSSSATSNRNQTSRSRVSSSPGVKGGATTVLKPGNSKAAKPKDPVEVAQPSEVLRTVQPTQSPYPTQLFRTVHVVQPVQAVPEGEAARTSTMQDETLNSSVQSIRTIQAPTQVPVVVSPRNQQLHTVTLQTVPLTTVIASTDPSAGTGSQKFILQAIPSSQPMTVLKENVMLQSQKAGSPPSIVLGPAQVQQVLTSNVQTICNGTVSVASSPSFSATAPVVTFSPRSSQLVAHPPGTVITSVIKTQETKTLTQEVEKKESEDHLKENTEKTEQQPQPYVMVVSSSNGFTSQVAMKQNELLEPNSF
SPIB, sequence (Q01892 whole entry): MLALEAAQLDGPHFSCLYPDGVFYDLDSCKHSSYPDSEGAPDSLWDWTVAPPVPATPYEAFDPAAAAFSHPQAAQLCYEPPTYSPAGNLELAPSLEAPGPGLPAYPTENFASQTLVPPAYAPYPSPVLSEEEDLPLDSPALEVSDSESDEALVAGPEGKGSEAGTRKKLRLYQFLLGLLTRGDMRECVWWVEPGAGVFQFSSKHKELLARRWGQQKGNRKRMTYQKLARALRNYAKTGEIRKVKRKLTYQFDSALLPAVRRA
ETV1, sequence (P50549 whole entry): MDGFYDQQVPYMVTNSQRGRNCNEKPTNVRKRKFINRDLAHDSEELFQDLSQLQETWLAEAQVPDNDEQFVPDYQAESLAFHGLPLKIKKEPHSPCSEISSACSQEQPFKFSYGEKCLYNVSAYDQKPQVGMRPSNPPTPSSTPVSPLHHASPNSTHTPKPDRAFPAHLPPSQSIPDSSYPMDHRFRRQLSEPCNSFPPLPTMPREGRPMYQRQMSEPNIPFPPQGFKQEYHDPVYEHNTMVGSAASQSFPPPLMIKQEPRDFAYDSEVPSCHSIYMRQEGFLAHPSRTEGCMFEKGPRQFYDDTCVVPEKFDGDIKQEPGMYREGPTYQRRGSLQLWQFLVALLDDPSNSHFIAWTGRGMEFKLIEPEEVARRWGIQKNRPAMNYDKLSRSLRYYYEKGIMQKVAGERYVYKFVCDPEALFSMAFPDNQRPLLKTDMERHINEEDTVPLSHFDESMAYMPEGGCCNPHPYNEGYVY

ATTCAG
binding signal (FLI1): 1.02 fold enrichment (6-mer frequency, TF over GST control)
binding signal (ELK1): 1.11 fold enrichment (6-mer frequency, TF over GST control)
binding signal (GABPA): 1.17 fold enrichment (6-mer frequency, TF over GST control)
binding signal (ERG): 1.14 fold enrichment (6-mer frequency, TF over GST control)
binding signal (ELF1): 1.09 fold enrichment (6-mer frequency, TF over GST control)
binding signal (EHF): 1.1 fold enrichment (6-mer frequency, TF over GST control)
binding signal (SPI1): 1.16 fold enrichment (6-mer frequency, TF over GST control)
binding signal (SPIB): 1.02 fold enrichment (6-mer frequency, TF over GST control)
binding signal (ELK3): 1.16 fold enrichment (6-mer frequency, TF over GST control)
binding signal (FEV): 1.03 fold enrichment (6-mer frequency, TF over GST control)
binding signal (ETV5): 1.1 fold enrichment (6-mer frequency, TF over GST control)
binding signal (HSF1): 1.17 fold enrichment (6-mer frequency, TF over GST control)
binding signal (SPIC): 1.17 fold enrichment (6-mer frequency, TF over GST control)
binding signal (ELF4): 1.13 fold enrichment (6-mer frequency, TF over GST control)
binding signal (ELK4): 1.08 fold enrichment (6-mer frequency, TF over GST control)
binding signal (ETV2): 1.02 fold enrichment (6-mer frequency, TF over GST control)
binding signal (CRX): 1.07 fold enrichment (6-mer frequency, TF over GST control)
binding signal (ETV1): 1.07 fold enrichment (6-mer frequency, TF over GST control)
